Common to all, as to experiment: DAPPL (digital affinity profiling via proximity ligation, sequencing); 10 mM Tris-HCl pH 7.5, 50 mM NaCl, 1 mM DTT, 4% glycerol, room temperature, 30 min; GST-TFs on glutathione beads, 16-mer random dsDNA library, 0.1% formaldehyde crosslink after washing; high values mean tight binding
One experiment deals with T1, FEV (Homo sapiens, UniProt Q99581 1-238).
T1 sequence: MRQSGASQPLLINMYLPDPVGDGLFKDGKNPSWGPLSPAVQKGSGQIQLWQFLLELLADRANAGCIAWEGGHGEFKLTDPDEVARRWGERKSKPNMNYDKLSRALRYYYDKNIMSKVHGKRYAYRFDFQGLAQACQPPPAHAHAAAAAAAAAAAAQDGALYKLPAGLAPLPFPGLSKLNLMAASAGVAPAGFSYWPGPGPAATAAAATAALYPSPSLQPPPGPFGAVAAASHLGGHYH
Conditions: protein: recombinant; tags: N-terminal GST; dsDNA, one strand shown. In short, it runs like this: (§1)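 Human transcription factors were made in yeast as GST fusions, captured on glutathione beads and barcoded with DNA. With a tag-only sample included, the pool was incubated with 200 nmole of a random double-stranded 16-mer DNA library in Tris/NaCl/DTT/glycerol buffer at room temperature for 30 min, then crosslinked with 0.1% formaldehyde after washing, ligated by proximity, amplified and sequenced. For binding signal, each hexamer's read frequency for a factor is divided by its frequency for the tag-only sample.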

The next experiment deals with ETV5 (Homo sapiens, UniProt P41161 1-510). To be noted: protein: recombinant; tags: N-terminal GST; dsDNA, one strand shown. In short, it runs like this: as §1
Another experiment addresses HSF1 (Homo sapiens, UniProt Q00613 1-529). To be noted: protein: recombinant; tags: N-terminal GST; chain copies: 3; dsDNA, one strand shown. A digest of the protocol:
as §1

A further experiment addresses T2, SPIC (Homo sapiens, UniProt Q8N5J4 1-248).
T2 sequence: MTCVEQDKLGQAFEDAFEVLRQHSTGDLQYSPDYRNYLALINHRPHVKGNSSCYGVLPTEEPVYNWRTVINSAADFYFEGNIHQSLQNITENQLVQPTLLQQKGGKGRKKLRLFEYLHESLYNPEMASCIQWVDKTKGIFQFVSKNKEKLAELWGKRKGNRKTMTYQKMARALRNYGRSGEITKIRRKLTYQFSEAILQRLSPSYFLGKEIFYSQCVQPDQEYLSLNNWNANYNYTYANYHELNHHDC
Conditions: protein: recombinant; tags: N-terminal GST; dsDNA, one strand shown. A digest of the protocol:
as §1

The target of a further experiment is ELF4 (Homo sapiens, UniProt Q99607 1-663). Conditions: protein: recombinant; tags: N-terminal GST; dsDNA, one strand shown. In short, it runs like this: as §1
A further experiment deals with T3, ELK4 (Homo sapiens, UniProt P28324-2 1-405).
T3 sequence: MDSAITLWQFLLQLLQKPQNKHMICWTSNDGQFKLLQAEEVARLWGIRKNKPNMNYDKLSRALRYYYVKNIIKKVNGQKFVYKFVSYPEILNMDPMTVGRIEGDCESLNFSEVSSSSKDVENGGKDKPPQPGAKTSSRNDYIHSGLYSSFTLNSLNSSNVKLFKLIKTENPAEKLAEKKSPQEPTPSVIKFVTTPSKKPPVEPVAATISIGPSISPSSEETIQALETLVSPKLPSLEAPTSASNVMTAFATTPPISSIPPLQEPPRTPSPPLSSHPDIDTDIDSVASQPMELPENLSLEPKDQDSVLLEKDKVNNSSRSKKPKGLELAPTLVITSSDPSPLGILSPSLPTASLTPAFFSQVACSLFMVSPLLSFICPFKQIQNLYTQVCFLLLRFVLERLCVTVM
To be noted: protein: recombinant; tags: N-terminal GST; dsDNA, one strand shown. A digest of the protocol:
as §1

The target in a further experiment is T4, ETV2 (Homo sapiens, UniProt O00321 1-342).
T4 sequence: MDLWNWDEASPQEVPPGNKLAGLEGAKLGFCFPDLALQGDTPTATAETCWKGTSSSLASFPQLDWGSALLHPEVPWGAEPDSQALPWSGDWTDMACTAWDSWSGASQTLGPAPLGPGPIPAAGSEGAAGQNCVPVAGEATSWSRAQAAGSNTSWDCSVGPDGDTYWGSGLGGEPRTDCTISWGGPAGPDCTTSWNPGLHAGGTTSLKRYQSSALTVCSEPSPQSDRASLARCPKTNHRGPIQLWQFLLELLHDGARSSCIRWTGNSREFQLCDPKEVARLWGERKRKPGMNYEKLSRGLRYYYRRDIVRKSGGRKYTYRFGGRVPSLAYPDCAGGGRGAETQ
To be noted: protein: recombinant; tags: N-terminal GST; dsDNA, one strand shown. A digest of the protocol: as §1

A further experiment deals with T5, ELF3 (Homo sapiens, UniProt P78545 1-371).
T5 sequence: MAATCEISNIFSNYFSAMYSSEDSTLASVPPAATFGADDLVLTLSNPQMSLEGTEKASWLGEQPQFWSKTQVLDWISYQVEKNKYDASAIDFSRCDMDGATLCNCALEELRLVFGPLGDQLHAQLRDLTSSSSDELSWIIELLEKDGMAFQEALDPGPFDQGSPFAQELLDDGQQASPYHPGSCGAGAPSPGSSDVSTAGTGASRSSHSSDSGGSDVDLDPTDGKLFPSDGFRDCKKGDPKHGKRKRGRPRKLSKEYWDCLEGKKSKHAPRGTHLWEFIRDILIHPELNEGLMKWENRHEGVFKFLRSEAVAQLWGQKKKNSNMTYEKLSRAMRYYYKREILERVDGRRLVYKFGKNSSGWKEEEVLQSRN
Conditions: protein: recombinant; tags: N-terminal GST; dsDNA, one strand shown. In short, it runs like this:
as §1

The next experiment deals with CRX (Homo sapiens, UniProt O43186 1-299). To be noted: protein: recombinant; tags: N-terminal GST; dsDNA, one strand shown. A digest of the protocol: as §1
In the next experiment the target is ETV1 (Homo sapiens, UniProt P50549 1-477). Conditions: protein: recombinant; tags: N-terminal GST; dsDNA, one strand shown. A digest of the protocol:
as §1

Another experiment addresses T6, ERF (Homo sapiens, UniProt P50548 1-548).
T6 sequence: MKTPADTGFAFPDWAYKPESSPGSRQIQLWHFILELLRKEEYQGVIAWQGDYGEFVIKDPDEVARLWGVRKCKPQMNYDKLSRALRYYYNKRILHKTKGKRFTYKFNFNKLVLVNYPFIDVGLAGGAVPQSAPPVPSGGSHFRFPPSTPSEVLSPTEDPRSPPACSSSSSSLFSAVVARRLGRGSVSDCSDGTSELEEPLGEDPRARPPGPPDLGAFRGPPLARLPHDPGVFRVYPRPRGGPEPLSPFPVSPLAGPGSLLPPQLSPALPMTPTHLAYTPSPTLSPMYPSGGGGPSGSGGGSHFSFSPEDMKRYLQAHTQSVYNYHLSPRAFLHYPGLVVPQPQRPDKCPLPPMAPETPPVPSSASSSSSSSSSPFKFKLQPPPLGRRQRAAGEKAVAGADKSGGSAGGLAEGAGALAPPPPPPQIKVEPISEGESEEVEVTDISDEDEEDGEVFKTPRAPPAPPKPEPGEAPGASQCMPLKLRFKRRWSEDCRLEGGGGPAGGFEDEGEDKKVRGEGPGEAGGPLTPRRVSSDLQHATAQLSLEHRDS
To be noted: protein: recombinant; tags: N-terminal GST; dsDNA, one strand shown. In short, it runs like this:
as §1

The next experiment addresses T7, ETV3L (Homo sapiens, UniProt Q6ZN32 1-361).
T7 sequence: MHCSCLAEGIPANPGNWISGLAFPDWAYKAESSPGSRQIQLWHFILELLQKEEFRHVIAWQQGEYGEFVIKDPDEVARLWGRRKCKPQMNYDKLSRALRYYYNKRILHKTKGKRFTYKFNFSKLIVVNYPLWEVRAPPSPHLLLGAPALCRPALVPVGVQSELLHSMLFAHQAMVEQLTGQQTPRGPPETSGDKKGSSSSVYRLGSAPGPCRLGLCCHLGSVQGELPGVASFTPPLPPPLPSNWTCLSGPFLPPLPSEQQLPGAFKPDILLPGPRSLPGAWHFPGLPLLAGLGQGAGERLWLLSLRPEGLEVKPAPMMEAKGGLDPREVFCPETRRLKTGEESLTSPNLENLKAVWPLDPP
Conditions: protein: recombinant; tags: N-terminal GST; dsDNA, one strand shown. A digest of the protocol: as §1

Another experiment concerns the target T8, ETS2 (Homo sapiens, UniProt P15036 1-469).
T8 sequence: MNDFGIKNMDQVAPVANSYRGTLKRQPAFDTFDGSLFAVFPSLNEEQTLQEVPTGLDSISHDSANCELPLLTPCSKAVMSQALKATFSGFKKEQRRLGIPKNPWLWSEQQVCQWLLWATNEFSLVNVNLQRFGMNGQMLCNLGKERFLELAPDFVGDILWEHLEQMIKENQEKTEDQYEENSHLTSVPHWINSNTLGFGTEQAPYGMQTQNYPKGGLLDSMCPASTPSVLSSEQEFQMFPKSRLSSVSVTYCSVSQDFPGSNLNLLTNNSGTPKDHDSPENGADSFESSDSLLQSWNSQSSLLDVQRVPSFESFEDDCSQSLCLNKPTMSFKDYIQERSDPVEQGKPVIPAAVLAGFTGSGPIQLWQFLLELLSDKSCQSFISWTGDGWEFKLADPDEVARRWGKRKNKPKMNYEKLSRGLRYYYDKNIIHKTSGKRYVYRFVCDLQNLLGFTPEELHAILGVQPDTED
To be noted: protein: recombinant; tags: N-terminal GST; dsDNA, one strand shown. A digest of the protocol: as §1

In another experiment the target is T9, SPDEF (Homo sapiens, UniProt O95238 1-335).
T9 sequence: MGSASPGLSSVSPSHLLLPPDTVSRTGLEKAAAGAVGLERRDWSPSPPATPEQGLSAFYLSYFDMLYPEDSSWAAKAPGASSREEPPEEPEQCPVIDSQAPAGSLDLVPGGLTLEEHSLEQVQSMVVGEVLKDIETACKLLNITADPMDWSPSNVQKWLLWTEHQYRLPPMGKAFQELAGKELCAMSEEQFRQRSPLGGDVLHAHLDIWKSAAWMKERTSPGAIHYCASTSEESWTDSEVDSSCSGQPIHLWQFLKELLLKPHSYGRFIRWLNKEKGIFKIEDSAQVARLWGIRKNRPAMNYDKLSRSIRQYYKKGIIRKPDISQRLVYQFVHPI
Conditions: protein: recombinant; tags: N-terminal GST; dsDNA, one strand shown. A digest of the protocol:
as §1

Another experiment has as its target T10, ETV7 (Homo sapiens, UniProt Q9Y603 1-341).
T10 sequence: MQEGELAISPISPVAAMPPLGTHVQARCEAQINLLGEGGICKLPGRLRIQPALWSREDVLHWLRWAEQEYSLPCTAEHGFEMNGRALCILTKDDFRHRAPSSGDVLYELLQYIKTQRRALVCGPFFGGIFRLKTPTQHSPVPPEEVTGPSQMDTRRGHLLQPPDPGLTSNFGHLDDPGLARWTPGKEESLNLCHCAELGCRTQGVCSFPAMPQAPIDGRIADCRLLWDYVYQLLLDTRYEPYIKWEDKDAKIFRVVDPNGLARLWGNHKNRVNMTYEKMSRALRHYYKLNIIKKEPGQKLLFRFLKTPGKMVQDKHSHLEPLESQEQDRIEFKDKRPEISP
Conditions: protein: recombinant; tags: N-terminal GST; dsDNA, one strand shown. A digest of the protocol: as §1

The target in another experiment is T11, ELF5 (Homo sapiens, UniProt Q9UKW6-2 1-255).
T11 sequence: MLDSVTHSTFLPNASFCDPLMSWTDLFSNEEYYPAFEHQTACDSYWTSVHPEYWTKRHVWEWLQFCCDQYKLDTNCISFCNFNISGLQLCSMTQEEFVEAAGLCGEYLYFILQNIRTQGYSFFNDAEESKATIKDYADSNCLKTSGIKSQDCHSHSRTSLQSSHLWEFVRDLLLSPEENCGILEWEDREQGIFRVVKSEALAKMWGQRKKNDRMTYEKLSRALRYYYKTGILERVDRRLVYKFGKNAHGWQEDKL
To be noted: protein: recombinant; tags: N-terminal GST; dsDNA, one strand shown. A digest of the protocol: as §1

The target of the next experiment is T12, ETV3 (Homo sapiens, UniProt P41162-2 1-143).
T12 sequence: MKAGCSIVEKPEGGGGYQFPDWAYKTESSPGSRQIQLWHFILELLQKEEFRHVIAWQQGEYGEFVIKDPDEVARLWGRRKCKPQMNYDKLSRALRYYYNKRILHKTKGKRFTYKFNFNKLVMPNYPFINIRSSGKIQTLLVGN
To be noted: protein: recombinant; tags: N-terminal GST; dsDNA, one strand shown. A digest of the protocol:
as §1

Another experiment deals with ETV6 (Homo sapiens, UniProt P41212 1-452). To be noted: protein: recombinant; tags: N-terminal GST; dsDNA, one strand shown. A digest of the protocol:
as §1

For one sequence, binding signal results are on record in PMC7862700, “An all-to-all approach to the identification of sequence-specific readers for epigenetic DNA modifications on cytosine”.

Sequence of ETV1 (P50549 whole entry): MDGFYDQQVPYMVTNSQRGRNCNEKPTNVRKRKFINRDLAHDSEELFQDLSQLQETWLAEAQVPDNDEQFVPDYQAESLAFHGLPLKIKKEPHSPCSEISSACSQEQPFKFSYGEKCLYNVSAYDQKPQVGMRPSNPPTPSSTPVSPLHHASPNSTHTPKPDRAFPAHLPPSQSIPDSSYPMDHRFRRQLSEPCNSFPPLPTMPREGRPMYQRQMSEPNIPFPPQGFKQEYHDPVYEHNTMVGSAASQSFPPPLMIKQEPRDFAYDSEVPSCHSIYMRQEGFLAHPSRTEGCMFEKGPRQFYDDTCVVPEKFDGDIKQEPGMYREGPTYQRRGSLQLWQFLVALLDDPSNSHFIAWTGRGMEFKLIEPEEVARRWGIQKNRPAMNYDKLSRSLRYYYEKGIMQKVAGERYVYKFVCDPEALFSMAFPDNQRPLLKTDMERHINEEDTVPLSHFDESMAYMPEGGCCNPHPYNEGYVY
Sequence of HSF1 (Q00613 whole entry): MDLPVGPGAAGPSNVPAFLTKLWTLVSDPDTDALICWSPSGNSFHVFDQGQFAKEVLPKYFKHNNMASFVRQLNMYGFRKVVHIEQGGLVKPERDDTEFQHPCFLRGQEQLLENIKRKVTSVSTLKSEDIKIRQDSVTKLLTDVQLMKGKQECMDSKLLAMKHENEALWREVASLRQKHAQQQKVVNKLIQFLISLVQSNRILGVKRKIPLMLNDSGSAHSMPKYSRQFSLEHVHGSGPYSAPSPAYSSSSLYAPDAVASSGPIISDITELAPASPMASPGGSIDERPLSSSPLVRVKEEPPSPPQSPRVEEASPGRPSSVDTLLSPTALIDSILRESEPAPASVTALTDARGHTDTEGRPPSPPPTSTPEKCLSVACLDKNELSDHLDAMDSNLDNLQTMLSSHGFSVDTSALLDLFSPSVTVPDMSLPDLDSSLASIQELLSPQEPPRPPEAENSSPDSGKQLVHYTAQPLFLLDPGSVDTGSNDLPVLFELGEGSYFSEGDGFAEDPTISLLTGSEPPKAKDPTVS
Sequence of CRX (O43186 whole entry): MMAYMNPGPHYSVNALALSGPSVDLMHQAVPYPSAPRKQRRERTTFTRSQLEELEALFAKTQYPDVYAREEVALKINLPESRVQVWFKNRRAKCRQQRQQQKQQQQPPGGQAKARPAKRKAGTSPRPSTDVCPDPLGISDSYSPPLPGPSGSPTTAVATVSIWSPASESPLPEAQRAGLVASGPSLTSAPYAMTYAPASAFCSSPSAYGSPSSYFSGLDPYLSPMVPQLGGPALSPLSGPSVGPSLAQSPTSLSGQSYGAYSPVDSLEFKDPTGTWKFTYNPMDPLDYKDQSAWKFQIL
Sequence of ETV5 (P41161 whole entry): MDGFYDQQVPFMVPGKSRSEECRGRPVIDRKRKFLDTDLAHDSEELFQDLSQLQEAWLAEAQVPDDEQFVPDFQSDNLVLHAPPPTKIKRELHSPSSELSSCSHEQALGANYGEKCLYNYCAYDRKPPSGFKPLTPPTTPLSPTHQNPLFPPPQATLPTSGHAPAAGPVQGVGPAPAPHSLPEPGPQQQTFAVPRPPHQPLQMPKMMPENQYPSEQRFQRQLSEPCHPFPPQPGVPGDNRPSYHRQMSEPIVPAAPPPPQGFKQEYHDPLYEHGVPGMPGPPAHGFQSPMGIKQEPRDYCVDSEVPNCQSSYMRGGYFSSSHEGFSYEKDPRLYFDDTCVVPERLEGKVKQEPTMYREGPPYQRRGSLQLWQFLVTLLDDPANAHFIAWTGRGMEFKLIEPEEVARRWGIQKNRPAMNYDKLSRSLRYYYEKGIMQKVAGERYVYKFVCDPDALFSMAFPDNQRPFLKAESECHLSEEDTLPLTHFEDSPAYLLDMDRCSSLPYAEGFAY
Sequence of ETV6 (P41212 whole entry): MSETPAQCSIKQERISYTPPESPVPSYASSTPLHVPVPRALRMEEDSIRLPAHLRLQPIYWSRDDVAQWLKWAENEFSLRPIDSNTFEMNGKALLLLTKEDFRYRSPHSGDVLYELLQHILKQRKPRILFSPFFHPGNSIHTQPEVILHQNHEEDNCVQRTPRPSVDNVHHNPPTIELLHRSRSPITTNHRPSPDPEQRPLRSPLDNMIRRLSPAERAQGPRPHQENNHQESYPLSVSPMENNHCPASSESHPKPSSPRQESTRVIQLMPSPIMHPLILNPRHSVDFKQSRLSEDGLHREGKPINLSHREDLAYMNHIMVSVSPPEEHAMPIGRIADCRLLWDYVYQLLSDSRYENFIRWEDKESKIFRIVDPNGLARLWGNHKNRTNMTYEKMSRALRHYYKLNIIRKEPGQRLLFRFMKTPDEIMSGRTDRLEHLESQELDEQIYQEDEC
Sequence of ELF4 (Q99607 whole entry): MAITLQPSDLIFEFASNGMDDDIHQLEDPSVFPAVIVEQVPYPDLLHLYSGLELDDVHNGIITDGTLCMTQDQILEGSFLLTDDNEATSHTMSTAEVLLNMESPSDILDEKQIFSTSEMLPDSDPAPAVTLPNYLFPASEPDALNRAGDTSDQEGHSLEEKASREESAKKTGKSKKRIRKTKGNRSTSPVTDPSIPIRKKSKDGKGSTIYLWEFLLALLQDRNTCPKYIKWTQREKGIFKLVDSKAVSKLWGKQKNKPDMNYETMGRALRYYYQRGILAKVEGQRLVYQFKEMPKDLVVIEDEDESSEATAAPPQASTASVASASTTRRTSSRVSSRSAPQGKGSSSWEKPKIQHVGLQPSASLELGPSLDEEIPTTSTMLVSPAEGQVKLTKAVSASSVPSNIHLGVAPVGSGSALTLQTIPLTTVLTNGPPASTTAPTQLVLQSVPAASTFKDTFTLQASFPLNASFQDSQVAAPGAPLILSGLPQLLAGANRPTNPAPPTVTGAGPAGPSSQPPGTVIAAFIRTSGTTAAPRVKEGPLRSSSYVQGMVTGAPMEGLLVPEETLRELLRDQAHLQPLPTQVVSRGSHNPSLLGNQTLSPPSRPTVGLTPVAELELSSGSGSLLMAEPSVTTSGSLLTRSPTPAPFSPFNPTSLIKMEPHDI

Turning to CTTAGT, the binding signal in the experiment with FEV is 1.13 fold enrichment (6-mer frequency, TF over GST control); with ETV5, 1.3 fold enrichment (6-mer frequency, TF over GST control); with HSF1 it was 1.49 fold enrichment (6-mer frequency, TF over GST control); with SPIC, 1.09 fold enrichment (6-mer frequency, TF over GST control); with ELF4 it was 1.26 fold enrichment (6-mer frequency, TF over GST control); with ELK4, 1.12 fold enrichment (6-mer frequency, TF over GST control). Moreover, the binding signal was 1.06 fold enrichment (6-mer frequency, TF over GST control) with ETV2; 1.18 fold enrichment (6-mer frequency, TF over GST control) with ELF3; 1.98 fold enrichment (6-mer frequency, TF over GST control) in the experiment with CRX; 1.17 fold enrichment (6-mer frequency, TF over GST control) with ETV1; 1.29 fold enrichment (6-mer frequency, TF over GST control) in the experiment with ERF; 1.18 fold enrichment (6-mer frequency, TF over GST control) with ETV3L. Further, the binding signal with ETS2 is 1.15 fold enrichment (6-mer frequency, TF over GST control); with SPDEF it was 1.2 fold enrichment (6-mer frequency, TF over GST control); in the experiment with ETV7, 1.07 fold enrichment (6-mer frequency, TF over GST control); with ELF5 it was 1.13 fold enrichment (6-mer frequency, TF over GST control); with ETV3, 1.31 fold enrichment (6-mer frequency, TF over GST control); with ETV6, 1.24 fold enrichment (6-mer frequency, TF over GST control).
